Drawing on PubChem BioAssay (Tox21), this text covers outcome and Potency for eight molecules.

A short description of assay [1]: qHTS assay to identify small molecule antagonists of the vitamin D receptor (VDR) signaling pathway - cell viability counter screen (AID 743225). Further: nearly all actives have a fitted effect of over 50% in size. In short, it runs like this:
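Read-out: CellTiter-Glo luminescence measured 30 min after reagent addition at room temperature. Cells were VDR-bla HEK 293T exposed 16 h at 37C, 5% CO2, to compound with 3 nM final calcitriol agonist.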
(Quantitative high-throughput screening tests each substance at several concentrations.)

Assay [2] can be described thus: qHTS assay to identify small molecule agonists of the NFkB signaling pathway - cell viability counter screen (AID 1159515; calls by dose curve; further: series mostly up to about 61 µM; nearly all actives have a fitted effect of over 55% in size). The gist of the method: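 5 hr compound treatment of NFkB-bla ME-180 cells (2,000/well, seeded overnight beforehand), followed by reporter substrate for 1.5 hr. CellTiter-Glo added afterward; luminescence after 30 min RT.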
Assay [3] can be described thus: qHTS assay to identify small molecule agonists of the endoplasmic reticulum stress response signaling pathway (AID 1159516; active means well fitted activation curve with a large enough effect in the signal ratio in the repeat runs, not every such curve was filed as active; the % refers to the signal ratio). The gist of the method: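 Reporter HeLa cells (ESRE-beta-lactamase) underwent 5 hr compound incubation at 37 C and 5% CO2 in quantitative HTS format. Detection followed 2 hr of FRET substrate loading at room temperature.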
Assay [4] is described as follows: qHTS assay to identify small molecule agonists of the endoplasmic reticulum stress response signaling pathway - cell viability counter screen (AID 1159517; calls by dose curve;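 further: HeLa cells carrying an ER stress response element beta-lactamase reporter; series mostly up to about 61 µM; nearly all actives have a fitted effect of over 50% in size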). The gist of the method:
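HeLa cells carrying an ESRE-driven beta-lactamase reporter receive compound for 5 hr at 37 C. Cell viability is then gauged with CellTiter-Glo by luminescence, 30 min at room temperature.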

The nature of assay [5]: qHTS assay to identify small molecule antagonists of the retinoid-related orphan receptor gamma (ROR-gamma) signaling pathway - cell viability counter screen (AID 1159520). Further: nearly all actives have a fitted effect of over 50% in size. In short, it runs like this:
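Cytotoxicity was read from cellular ATP (CellTiter-Glo luminescence) after 16 hr at 37 C with 1 uM doxycycline induction. The inducer was added 2 hr after compound transfer to Tet-on ROR gamma CHO cells.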

The target of assay [6] is Nuclear receptor ROR-gamma (Homo sapiens) (UniProt P51449). Put plainly: qHTS assay to identify small molecule antagonists of the retinoid-related orphan receptor gamma (ROR-gamma) signaling pathway (AID 1159521;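 further: CHO cells with doxycycline inducible ROR-gamma driving an RORE luciferase reporter; top concentration of the series differs between compounds; nearly all actives have a fitted effect of over 50% in size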). In short, it runs like this:
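CHO Tet-on RORγ, RORE-luc reporter. Cpd 2 h pre-incubation, then dox hyclate 1 uM final, 16 h, 37 C/5% CO2. ONE-Glo luminescence; decrease = antagonist.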

Assay [7] is described as follows: qHTS assay to identify small molecule agonists of the AP-1 signaling pathway - cell viability counter screen (AID 1159525; calls by dose curve; further: nearly all actives have a fitted effect of over 55% in size). In short, it runs like this: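 Luminescent ATP readout (Cell Titer Glo, 30 min RT), normalised to DMSO and tetra n-octyl ammonium bromide controls. Cells were ME-180 AP-1-bla in 0.5% dialyzed FBS Opti-MEM, with a 5 h, 37 °C compound exposure.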

The nature of assay [8]: qHTS assay to identify small molecule agonists of the AP-1 signaling pathway (AID 1159526; calls by dose curve).
Assay [9] has as its target Retinoic acid receptor RXR-alpha (Homo sapiens) (UniProt P19793). Description: qHTS assay to identify small molecule agonists of the RXR signaling pathway (AID 1159527; calls by dose curve; further: nearly all actives have a fitted effect of over 35% in size). In short, it runs like this:
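Read-out: beta-lactamase FRET ratio (405 nm excitation, 460 and 530 nm emission) after 2 hr substrate loading at room temperature. Cells were RXR-alpha-UAS-bla HEK 293T treated with compounds for 16 hr in 2% charcoal-stripped FBS medium.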

The nature of assay [10]: qHTS assay to identify small molecule agonists of the RXR signaling pathway - cell viability counter screen (AID 1159529). In short, it runs like this: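 HEK 293T RXRa-bla cells, 2% CS-FBS; 5 h settle; cpd 16 h 37 C, 5% CO2; CellTiter-Glo 30 min RT, luminescence. Tetraoctyl ammonium bromide as positive control.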
Assay [11] in a line: qHTS assay to identify small molecule antagonists of the retinoid acid receptor (RAR) signaling pathway - cell viability counter screen (AID 1159551). Further: nearly all actives have a fitted effect of over 35% in size. The gist of the method:
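Seed C3RL4 cells; next day add compound, then retinol to 1 uM final; incubate 6 h at 37 C; add CellTiter-Glo; read luminescence after 30 min at RT.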

Assay [12] can be described thus: qHTS assay to identify small molecule antagonists of the retinoic acid receptor (RAR) signaling pathway (AID 1159552; further: nearly all actives have a fitted effect of over 50% in size). The gist of the method: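 Cells of the C3RL4 line were seeded, incubated overnight, then dosed with compounds in DMSO followed immediately by retinol (1 uM final). Six hours later luciferase detection reagent went in; signal was measured after 30 min at RT.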

The nature of assay [13]: qHTS assay to identify small molecule agonists of the retinoic acid receptor (RAR) signaling pathway (AID 1159553). In short, it runs like this: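 Activation of retinol signaling was monitored via a RARE luciferase reporter in C3RL4 cells. After 6 hr compound treatment at 37 C, detection reagent was added for 30 min at room temperature before luminescence reading.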
Assay [14] is described as follows: qHTS assay to identify small molecule antagonists of the estrogen related receptor (ERR) signaling pathway from Tox21 library - cell viability counter screen (AID 1224834). Further: nearly all actives have a fitted effect of over 30% in size. In short, it runs like this: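 CellTiter-Fluor fluorescence measured; ERR cells; 17.5 h compound incubation at 37 C; 30 min reagent step.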
Assay [15] deals with Luciferin 4-monooxygenase (Photinus pyralis) (UniProt P08659). Put plainly: qHTS assay to identify small molecule inhibitors of firefly luciferase (AID 1224835). Further: nearly all actives have a fitted effect of over 25% in size. Further: potency means the concentration at half of the fitted maximal effect. In short, it runs like this:
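Inhibition of purified Photinus luciferase is measured by luminescence. Substrate levels (D-luciferin, ATP) sit at their KM values. Each compound is tested in a concentration series.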

Assay [16] can be described thus: qHTS assay to identify small molecule agonists of the constitutive androstane receptor (CAR) signaling pathway - cell viability counter screen (AID 1224836). Further: series mostly up to about 92 µM; nearly all actives have a fitted effect of over 45% in size. In short, it runs like this:
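HepG2-CYP2B6-hCAR, 2500 cells/well, 4 h pre-incubation; cpd 15 conc + PK11195 0.75 uM final; 23 h, 37 C/5% CO2; CellTiter-Fluor, fluorescence.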

Assay [17] can be described thus: qHTS assay to identify small molecule antagonists of the constitutive androstane receptor (CAR) signaling pathway - cell viability counter screen (AID 1224837). Further: series mostly up to about 92 µM; nearly all actives have a fitted effect of over 45% in size. The gist of the method:
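Using CellTiter-Fluor, viability is scored in HepG2 cells stably carrying hCAR and a 2.2kb CYP2B6 reporter after 23 hr compound exposure across 15 concentrations, with CITCO present at 50 nM.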

Assay [18] is described as follows: qHTS assay to identify small molecule antagonists of the estrogen related receptor signaling pathway with the pleiotropic PPARgamma coactivator (PGC) from Tox21 10K library - cell viability counter screen (AID 1224840; active means well fitted cell-killing curve with a large enough effect in the repeat runs, not every such curve was filed as active; further: nearly all actives have a fitted effect of over 40% in size). In short, it runs like this:
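Here the PGC/ERR cells serve as a cytotoxicity control: they are exposed to compounds for 17.5 hours at 37 C, and live-cell signal is quantified using CellTiter-Fluor fluorescence.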

Assay [19] concerns the target Nuclear receptor subfamily 1 group I member 3 (Homo sapiens) (UniProt Q14994). Description: qHTS assay to identify small molecule agonists of the constitutive androstane receptor (CAR) signaling pathway (AID 1224839). Further: nearly all actives have a fitted effect of over 15% in size. Further: potency means the concentration at half of the fitted maximal effect.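 On activation: HepG2 cells stably carrying human CAR and a CYP2B6 luciferase reporter; series mostly up to about 92 µM.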 In short, it runs like this: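 HepG2-CYP2B6-hCAR cells, 2500/well, 4 h pre-incubation; compounds 15 conc.; PK11195 0.75 uM final; 24 h, 37 C/5% CO2; ONE-Glo luciferase read.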

The target is the same in assay [20]. Put plainly: qHTS assay to identify small molecule antagonists of the constitutive androstane receptor (CAR) signaling pathway (AID 1224838).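 Further: HepG2 cells stably expressing hCAR with CYP2B6 luciferase reporter stimulated by CITCO; nearly all actives have a fitted effect of over 40% in size.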 The gist of the method: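 Reporter luminescence was quantified after 24 h exposure of hCAR/CYP2B6-2.2kb double-stable HepG2 cells to compounds at 15 concentrations in the presence of 50 nM CITCO final.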

SMILES strings stand for the structures. Records with an inconclusive call do not appear. A number with no mark means an inactive call. The source made the active and inactive calls. Unless noted, the call rests on the fitted dose curve; in most records, active means well fitted curve in the direction sought with a large enough effect in the repeat runs; inconclusive means weak or mixed curves; inactive means no such curve, though single readings can be large; an effect the other way counts as inactive or inconclusive.

Chain of Luciferin 4-monooxygenase (Photinus pyralis) (P08659 whole entry, looked up): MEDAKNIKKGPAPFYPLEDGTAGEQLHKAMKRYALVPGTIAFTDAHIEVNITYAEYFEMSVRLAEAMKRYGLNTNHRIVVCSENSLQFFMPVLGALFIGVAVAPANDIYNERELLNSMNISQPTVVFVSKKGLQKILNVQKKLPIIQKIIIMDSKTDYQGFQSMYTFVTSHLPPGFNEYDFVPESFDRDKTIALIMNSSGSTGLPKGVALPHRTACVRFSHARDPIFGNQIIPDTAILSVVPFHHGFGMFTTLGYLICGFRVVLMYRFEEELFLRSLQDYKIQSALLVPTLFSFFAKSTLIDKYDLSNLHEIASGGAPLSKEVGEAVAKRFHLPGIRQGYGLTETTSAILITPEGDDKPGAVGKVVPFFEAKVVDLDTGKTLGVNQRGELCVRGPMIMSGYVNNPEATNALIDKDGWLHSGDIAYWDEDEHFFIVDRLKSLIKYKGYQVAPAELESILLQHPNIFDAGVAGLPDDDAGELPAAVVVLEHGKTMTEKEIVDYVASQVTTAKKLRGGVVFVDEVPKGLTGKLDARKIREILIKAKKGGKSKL
Chain of Nuclear receptor subfamily 1 group I member 3 (Homo sapiens) (Q14994 whole entry, looked up): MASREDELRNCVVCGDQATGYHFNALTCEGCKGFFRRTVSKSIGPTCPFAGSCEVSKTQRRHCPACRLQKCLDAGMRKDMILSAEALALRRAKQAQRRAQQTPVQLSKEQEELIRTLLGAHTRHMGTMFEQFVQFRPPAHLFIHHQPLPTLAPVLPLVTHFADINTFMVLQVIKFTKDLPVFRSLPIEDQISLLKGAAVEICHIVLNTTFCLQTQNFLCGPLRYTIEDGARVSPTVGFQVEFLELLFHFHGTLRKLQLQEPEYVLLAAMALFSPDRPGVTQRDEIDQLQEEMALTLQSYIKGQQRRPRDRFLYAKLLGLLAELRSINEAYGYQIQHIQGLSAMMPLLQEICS
Chain of Retinoic acid receptor RXR-alpha (Homo sapiens) (P19793 whole entry, looked up): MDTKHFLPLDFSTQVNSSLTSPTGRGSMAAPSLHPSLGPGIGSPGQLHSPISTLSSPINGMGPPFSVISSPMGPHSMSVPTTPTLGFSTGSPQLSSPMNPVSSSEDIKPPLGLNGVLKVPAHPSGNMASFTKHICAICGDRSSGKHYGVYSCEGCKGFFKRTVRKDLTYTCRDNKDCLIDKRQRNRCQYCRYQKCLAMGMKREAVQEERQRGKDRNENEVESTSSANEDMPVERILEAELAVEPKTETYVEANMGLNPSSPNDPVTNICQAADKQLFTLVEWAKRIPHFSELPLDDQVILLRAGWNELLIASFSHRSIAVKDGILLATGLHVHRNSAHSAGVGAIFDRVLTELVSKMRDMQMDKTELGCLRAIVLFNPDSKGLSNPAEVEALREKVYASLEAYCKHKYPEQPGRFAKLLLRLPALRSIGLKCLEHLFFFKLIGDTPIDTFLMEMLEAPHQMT

For the molecule `C=CC(=O)CC`, the result in assay [1], in assay [2], in [4], in assay [5], in assay [6] and in assay [7] was inactive. Also, the molecule was called inactive in [11], in assay [12], in assay [14], in assay [16], in [17] and in assay [18]. Moreover, the Potency result in assay [3], in assay [8], in [9], in assay [10], in assay [13] and in assay [15] was “inactive” throughout.

For `O=C[C@@H](O)[C@H](O)[C@H](O)CO`, the molecule was called inactive in [1], in assay [2], in assay [4], in assay [5], in assay [6] and in [7]. The molecule was called inactive in [11], in [12], in [14], in [16], in assay [17] and in assay [18]. The Potency entry in assay [3], in assay [8], in assay [9], in assay [10], in [13] and in assay [15] was “inactive” in each case. Also, the Potency result in assay [19] was “inactive”.

`CC[N+](C)(CC)CC`: the outcome in assay [1], in assay [2], in assay [4], in assay [5], in assay [6] and in assay [7] was inactive. For the same molecule, the molecule was classed as inactive in [11], in [12], in [14], in assay [16] and in assay [17]. Moreover, the Potency result in assay [3], in assay [8], in assay [9], in assay [10], in assay [13] and in [15] was “inactive” throughout. The Potency entry in [19] is “inactive”.

Regarding `CC(C)(Sc1cc(C(C)(C)C)c(O)c(C(C)(C)C)c1)Sc1cc(C(C)(C)C)c(O)c(C(C)(C)C)c1`, the molecule was called inactive in [1], in [2], in [4], in [5], in assay [6] and in assay [7]. The call in [11], in [12], in assay [14], in assay [16], in assay [17] and in assay [18] was inactive. Also, the Potency result in assay [3], in assay [8], in [9], in assay [10], in assay [13] and in [15] was “inactive” in each case.

As to `COC(=O)C(c1ccccc1Cl)N1CCc2sccc2C1` (stereo unspecified), the outcome in assay [1], in assay [2], in assay [4], in assay [5], in [6] and in assay [7] was inactive. Besides, the molecule was called inactive in assay [11], in assay [12], in [14], in assay [16], in assay [17] and in [20]. Besides, the molecule was called inactive in [18]. In addition, the Potency result in [3], in assay [8], in assay [9], in assay [10], in assay [13] and in [15] was “inactive” in each case.

Consider `O=CN1CCCCC1`, for which the result in assay [1], in assay [2], in assay [4], in assay [5], in assay [6] and in [7] was inactive. Further, the molecule was classed as inactive in [11], in assay [12], in assay [16], in assay [17], in assay [20] and in assay [18]. Moreover, the Potency result in assay [3], in [8], in assay [9], in [10], in assay [13] and in assay [15] was “inactive” each time. Besides, the Potency entry in assay [19] was “inactive”.

Regarding `CC(=O)c1ccc2ccc3ccccc3c2c1`, the outcome in assay [1], in assay [2], in assay [4], in [5], in [6] and in assay [7] was inactive. Also, the call in assay [11], in assay [12], in assay [16], in [17] and in assay [18] was inactive. Further, the Potency entry in [3], in [8], in [9], in [10] and in [13] was “inactive” each time. In addition, the Potency in assay [15] is 31.5 µM (active); in assay [19] it was 60.8 µM (active).

In the case of `C=CCn1cc[n+](C)c1`, the result in assay [1], in assay [2], in [4], in assay [5], in assay [6] and in [7] was inactive. In addition, the result in [11], in assay [12], in [14], in [16] and in assay [17] was inactive. The Potency result in assay [3], in [8], in [9], in assay [10], in assay [13] and in assay [15] was “inactive” in each case.
